Screening results deposited in PubChem BioAssay by National Center for Advancing Translational Sciences (NCATS).
The sample as a whole holds a higher share of hits than the screen did.
Shiga inhibitor = A qHTS for Small Molecule Inhibitors of Shiga Toxin; 290,000 tested, 9.2% active; Vero cells, Shiga toxin protein synthesis inhibition reporter; inhibition, % at 38.7 µM; in the data active = inhibition mostly above about 28%, no sharp cut-off; inactive = mostly below about 43%
LmPK inhibitor = qHTS Assay for Inhibitors of Leishmania Mexicana Pyruvate Kinase (LmPK). purified LmPK, Kinase-Glo ATP luminescence, 1 h. AID 1721, 2009. 290,000 tested, 0.37% active. Potency, µM (top dose mostly 57.5 µM), most hits filed as inhibitors. Q27686
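qHTS format; LmPK 0.1 nM; substrates PEP 0.5 mM and ADP 0.1 mM. One-hour room-temperature incubation, then coupled luciferase luminescence; 0.5 nM enzyme wells mark activation.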
Giardia FBPA inh = qHTS Assay for Inhibitors of Fructose-1,6-bisphosphate Aldolase from Giardia Lamblia; A8B2U2; purified Giardia FBPA; Potency, µM (top dose mostly 59.6 µM), actives largely listed as inhibitors; 290,000 tested, 0.71% active; AID 2451, 2010; also: nearly all actives have a fitted effect of over 55% in size
Target sequence (A8B2U2 whole entry, looked up): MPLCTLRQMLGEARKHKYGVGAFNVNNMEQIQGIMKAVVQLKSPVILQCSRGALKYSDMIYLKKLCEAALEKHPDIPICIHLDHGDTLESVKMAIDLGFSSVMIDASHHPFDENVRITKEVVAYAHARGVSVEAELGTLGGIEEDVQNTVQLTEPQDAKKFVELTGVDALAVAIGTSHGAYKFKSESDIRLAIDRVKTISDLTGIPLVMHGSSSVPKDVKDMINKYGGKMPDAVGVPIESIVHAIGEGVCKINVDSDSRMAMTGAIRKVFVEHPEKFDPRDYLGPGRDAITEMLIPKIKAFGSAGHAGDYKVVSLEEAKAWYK
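Giardia FBPA (40 nM reagent) was preincubated 10 min at RT with compound (up to 57.5 uM final), then substrate plus GAPDH/TPI/NAD/arsenate coupling system with diaphorase/resazurin was added; resorufin fluorescence (525/598 nm) was read after 20 min.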
Cycloheximide cs = Cycloheximide Counterscreen for Small Molecule Inhibitors of Shiga Toxin. cell reporter, cycloheximide protein synthesis inhibition counterscreen. max response, %. 300,000 tested, 12% active. AID 2314, 2010; in the data active = max response mostly above about 13%, no sharp cut-off; inactive = mostly below about 14%; also: read at 38.3 µM for the half of the compounds with a filed dose
RE007 growth inh = qHTS Assay for Inhibitors of the HIV-1 protein Vpr | Potency, µM (highest dose often 92.2 µM), actives largely listed as inhibitors | S. pombe RE007 Vpr strain, BacTiter-Glo ATP luminescence, 24 h | 360,000 tested, 0.21% active | AID 651644, 2012; active = well fitted falling curve with a large enough effect; inconclusive = small, poorly fitted or top-dose-only effect; inactive = no such curve, though single readings can be large or run the other way; also: nearly all actives have a fitted effect of over 50% in size
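Fission yeast strain RE007, carrying one chromosomally integrated HIV-1 vpr copy, was seeded at OD 0.01 in PMG+AL medium with 23 nL pinned compound. After 24 h at 30 °C and 99% humidity, viability was read by BacTiter-Glo luminescence.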
Tb PYK inh = qHTS of Trypanosoma Brucei Inhibitors. pyruvate kinase (Trypanosoma brucei), Q57TT1. TbPYK enzyme, Kinase-Glo Plus ATP luminescence, 45 min. Potency, µM (highest dose often 76.8 µM), hits mostly inhibitors. 410,000 tested, 0.12% active. AID 624173, 2012; also: nearly all actives have a fitted effect of over 50% in size
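In this concentration-response screen, enzyme-free wells defined baseline while DMSO plates tracked drift. Each reaction combined TbPYK, substrate, compound and 130 uM ADP for 45 min at room temperature. Kinase-Glo Plus luminescence gave the signal.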
Numbers stand for hits; 0 = inactive; ? = inconclusive; - = not tested or not shown; + = active, no number; [ ] = dose if it differs, or a comment. Unless noted, calls follow the shape of the dose curve; as a rule, active = well fitted curve in the direction sought with a large enough effect; inconclusive = small, poorly fitted or top-dose-only effect, or another doubt; inactive = no such curve, though single readings can be large; an effect the other way counts as inactive or inconclusive.

SMILES	Shiga inhibitor	LmPK inhibitor	Giardia FBPA inh	Cycloheximide cs	RE007 growth inh	Tb PYK inh
COc1ccc(Cn2c(SCc3ccc(C(=O)NCc4cccs4)cc3)nc3ccncc32)cc1	-	-	-	-	-	0
COc1ccc2c(C)c(CCC(=O)NCc3cccc(Cl)c3)c(=O)oc2c1	-	-	-	-	-	0
COC(=O)C1CCN(C(=O)COC(=O)c2oc3ccc(OC)cc3c2C)CC1	0	0	0	0	0	0
COc1cccc(NC(=O)C(=O)NCCCn2ccnc2)c1	0	0	0	34	0	0
O=[N+]([O-])c1ccc(S(=O)(=O)NCc2nc3cccnc3n2Cc2ccccc2Cl)cc1	-	-	-	-	-	0
O=C(N/N=C/c1sc2ccccc2c1O)c1ccccc1	61	0	?	50	45µM	0
COc1cc([C@@H]2Oc3cc([C@H]4Oc5cc(O)cc(O)c5C(=O)[C@H]4O)ccc3O[C@H]2CO)ccc1O	-	-	0	-	-	-
O=C(Nc1ccncc1)c1ccccc1Cl	37	0	0	0	0	0
CC(C)Oc1ccc(CNC(=O)CN2C(=O)c3cccnc3Oc3ccc(Cl)cc32)cc1	-	-	-	-	-	0[15.4 µM]
O=C1C[C@H]2[C@H](CO)[C@@H](OC(=O)c3ccc(-c4ccccc4)cc3)C[C@H]2O1	108.8	0	0	50.3	0	0
COc1ccc(Oc2c(Cl)cnn(-c3ccc(C)cc3)c2=O)cc1	0	0	0	13.7	?	0
O=C(Nc1ccc(OCc2cc(=O)n3ccccc3n2)cc1)c1ccccc1Cl	-	-	-	-	-	0
CC(C)c1ccc(CC(=O)N2CCC2(C)C(=O)NS(=O)(=O)c2cccc(C#N)c2)cc1 (centres undefined)	-	-	-	-	0[18.4 µM]	0
C/C(CC(=O)N1CCN(C=O)CC1)=N\NC(=O)c1ccc(Cl)cc1	0	0	0	11	?	0
COc1ccc2c(c1)c1c(c(=O)n(-c3ccccc3C)c(=O)n1CC(=O)NCc1ccc(C)cc1)n2C	-	-	-	-	-	0
O=c1c(Br)c(Br)cnn1-c1ccccc1	0	0	0	0	?	0
Oc1cccc(/C=N/Nc2ncnc3c2ncn3Cc2ccccc2)c1	53	0	0	18	0	0
Cc1nnc(N/N=C/c2ccc([N+](=O)[O-])cc2)n1N	0	0	16µM	0	0	0
Cc1cc(C(=O)N/N=C/c2cc(N=Nc3ccccc3)ccc2O)n[nH]1	0	0	0	17	0	0
Cc1ccc(C2c3[nH]c4ccccc4c3CCN2C(=O)CCc2ccccc2)cc1 (centres undefined)	-	-	-	-	-	0
COc1ccc2cc3cc(C(=O)Nc4ccccc4C)oc3nc2c1	-	-	-	-	-	0
N#Cc1cc2cc3c(cc2nc1SCC(=O)N1CCOCC1)OCO3	83.1	0	0	28.3	0	0
COc1ccc(CCNC(=O)CNS(=O)(=O)c2ccc(F)c(Cl)c2)cc1OC	0	0	0	0	0	0
O=S(=O)(O)CCCS(=O)(=O)O	-	-	-	-	-	0
Cc1ccc2c(C)c(C(=O)N(Cc3ccc(N(C)C)cc3)Cc3ccco3)oc2c1C	-	-	-	-	-	0
SMILES	Shiga inhibitor	LmPK inhibitor	Giardia FBPA inh	Cycloheximide cs	RE007 growth inh	Tb PYK inh
CSc1ccccc1C(=O)NCCSc1ccccc1	0	0	0	29	0	0
COc1ccc(Cc2nnc(SCc3c(C)noc3C)n2C2CCCCC2)cc1OC	51	0	0	0	0	0
Cc1ccc(N=C2NC(=O)S/C2=C\c2ccco2)cc1	49.2	0	0	18.3	0	0
O=C(Nc1nc2ccccc2s1)C1CCCO1 (centres undefined)	89	0	0	47	0	0
O=C(CNC(=O)c1ccccc1)NCC(=O)OCC(=O)c1ccc(F)cc1	0	0	0	0	0	0
CCc1ccc(C(=O)NC2CCCCC2)s1	67.0	0	0	53.4	0	0
Cc1ccc(NC(=O)C2CCCN(S(=O)(=O)c3c(C)n[nH]c3C)C2)cc1C (centres undefined)	-	-	-	-	-	0
CCOc1ccccc1CNC(=O)C(CC)n1nc(C)c2c(C)n(-c3ccccc3)nc2c1=O (centres undefined)	-	-	-	-	-	0
COC(=O)c1ccccc1-c1ccc(C(c2c(C)[nH][nH]c2=O)c2c(C)[nH][nH]c2=O)o1	0	0	0	0	0	0
C=CCOc1ccc(CNCc2cccnc2)cc1	0	0	0	8.5	0	0
O=C(Cc1ccccc1)NCCc1csc2nc(-c3ccc(Cl)cc3)nn12	-	-	-	-	-	0
CN(C)c1ccc(/C=C(\C#N)c2ccccc2)cc1	63	0	0	57	0	0
COc1ccc(-c2nnn(Cc3ccccc3F)n2)cc1	96	0	0	49	0	0
O=C(NCc1cccs1)c1ccncc1	0	0	0	0	0	0
CC1(C)CC(NC(=O)COc2ccccc2Cl)CC(C)(C)N1	95.1	0	0	28.0	0	0
Cc1nc2ccccc2c(=O)n1-c1ccc(NC(=O)C(F)(F)F)cc1	-	-	-	-	-	0
COc1cccc(-c2nc(SCc3ccc(C)cc3)n3[nH]c(=O)cc3n2)c1	-	-	-	-	-	0
CCOc1ccc(CCNC(=O)c2cc3c(s2)-c2c(C)cccc2OC3)cc1	-	-	-	-	-	0
O=C(N/N=C/C1CCCCC1)c1ccccn1	166	0	0	49	0	0
COc1ccc(-c2nc(Cc3ccc(Cl)cc3)no2)cc1OC	0	0	0	0	0	0
C/C(=N\N=C(/N)c1nonc1N)c1ccc2c(c1)OCO2	55	0	0	81	0	0
Cc1ccc(NC(=O)Cn2cc(S(=O)(=O)N3CCC(C)CC3)c3ccccc3c2=O)c(Br)c1	-	-	-	-	-	0
N#CCSCC(=O)Nc1ccccc1	0	0	0	20	0	0
Nc1ccc(/C=C/C(=O)c2ccco2)cc1	+	0	0	69	?	0
COc1ccc2nc(SCc3ccccc3C)nc(C)c2c1	0	0	0	12	0	0
SMILES	Shiga inhibitor	LmPK inhibitor	Giardia FBPA inh	Cycloheximide cs	RE007 growth inh	Tb PYK inh
O=C(NCC1CCCO1)c1ccccc1-c1nc(-c2ccccc2)no1 (centres undefined)	112	0	0	35	0	0
O=S(=O)(c1ccccc1)c1nc(-c2ccccc2)oc1N1CCCCC1	77	0	0	24	0	0
CSc1nnc(Nc2ccccc2C)s1	0	0	0	16.4	0	0
COc1cc(/C=N/NC(=O)c2ccccn2)ccc1OC(=O)c1cccs1	67	0	-	37	0	0
O=C(Nc1nnc(C(F)(F)F)s1)C1COc2ccccc2O1 (centres undefined)	44	0	0	34	?	0
COC(=O)C(=O)Nc1nnc(COc2ccccc2)s1	0	0	-	0	0	0
Cc1ccc(S(=O)(=O)N(CC(=O)N2CCc3ccccc3C2)c2ccc(C)c(C)c2)cc1	-	-	-	-	-	0
O=C(c1cc(COc2ccc(F)c(F)c2)on1)N1CCN(C2CCCCC2)C(=O)C1	0	0	-	31	0	0
CCOc1ccc(-c2cnc3n2CCCCC3)cc1	0	0	0	8.6	0	0
CCOc1ccc(NC(=O)CNS(=O)(=O)c2ccc(Br)s2)cc1	-	-	-	-	-	0
Cc1ccc(C)c(S(=O)(=O)N2CCN(C(=O)c3ccnn3C)CC2)c1	0	0	-	0	0	0
O=C(NC1=NCCS1)c1ccc(Cl)cc1	93	0	0	58	0	0
Cc1ccc2c(c1)c1c3n2CCN(CCC#N)C3CCC1 (centres undefined)	-	-	-	-	0	0
